The subject of one assay is MKL-1. The experiment in a line: qHTS assay to identify novel small-molecules to repurpose for Merkel cell carcinoma treatment (AID 1296009). Further: nearly all actives have a fitted effect of over 60% in size. Further: potency means the concentration at half of the fitted maximal effect. The note with it: MCC and control cell lines, CellTiter-Glo viability, 72 h; series mostly up to 46 µM. The method, boiled down: (§1)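 Dose-response viability screen; 72 hr exposure at 37 degree celsius; CellTiter-Glo added, 10 min room temperature, luminescence read; RLUs scaled between no-cell and DMSO wells.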

The next assay has as its system MKL-2. The assay is described as above. As to conditions: MCC and control cell lines, CellTiter-Glo viability, 72 h; series mostly up to 46 µM. Summed up:
as §1

The next assay has as its system UISO. The assay is described as above. The note with it: MCC and control cell lines, CellTiter-Glo viability, 72 h; series mostly up to 46 µM. The method, boiled down: as §1
(ATP-based viability assays read luminescence as a measure of living cells.)

For another assay, the system named is WaGa. The description is as above. As to conditions: MCC and control cell lines, CellTiter-Glo viability, 72 h; series mostly up to 46 µM. The method, boiled down:
as §1

The subject of the next assay is C33A. The experiment in a line: Primary qHTS to identify gynecologic anti-cancer compounds using libraries of approved drugs and bioactive compounds (AID 1345084). Further: nearly all actives have a fitted effect of over 55% in size. Further: potency means the concentration at half of the fitted maximal effect. As to conditions: Gynecologic cancer cell panel viability, ATPlite luminescence, 48 h; series mostly up to 57.5 µM. The method, boiled down: (§2)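 Cells, 1,000 per well, plated 16 h, then exposed 48 h at 37 C to compounds. Viability by ATPlite luminescence after 15 min at room temperature.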

A further assay relates to CAOV3. Described as above. The note with it: Gynecologic cancer cell panel viability, ATPlite luminescence, 48 h; series mostly up to 57.5 µM. Summed up:
as §2

A further assay concerns CASKI. The description is as above. The note with it: Gynecologic cancer cell panel viability, ATPlite luminescence, 48 h; series mostly up to 57.5 µM. The method, boiled down: as §2
The next assay has as its system Es-2. The assay is described as above. The note with it: Gynecologic cancer cell panel viability, ATPlite luminescence, 48 h; series mostly up to 57.5 µM. The method, boiled down:
as §2

The test system of a further assay is HeLa. The description is as above. The note with it: Gynecologic cancer cell panel viability, ATPlite luminescence, 48 h; series mostly up to 57.5 µM. The method, boiled down: as §2
For a further assay, the system named is Hek293T. Described as above. As to conditions: Gynecologic cancer cell panel viability, ATPlite luminescence, 48 h, control line for the selectivity index; series mostly up to 57.5 µM. Summed up: as §2
A further assay deals with JEG-3. The assay is described as above. As to conditions: Gynecologic cancer cell panel viability, ATPlite luminescence, 48 h; series mostly up to 57.5 µM. The method, boiled down: as §2
The next assay relates to OV90. The description is as above. The note with it: Gynecologic cancer cell panel viability, ATPlite luminescence, 48 h; series mostly up to 57.5 µM. The method, boiled down:
as §2

The test system of a further assay is PA-1. Described as above. The note with it: Gynecologic cancer cell panel viability, ATPlite luminescence, 48 h; series mostly up to 57.5 µM. The method, boiled down: as §2
The next assay concerns SKOV3. Described as above. As to conditions: Gynecologic cancer cell panel viability, ATPlite luminescence, 48 h; series mostly up to 57.5 µM. The method, boiled down: as §2
For a further assay, the system named is Tov-21-G. Described as above. The note with it: Gynecologic cancer cell panel viability, ATPlite luminescence, 48 h; series mostly up to 57.5 µM. Summed up: as §2
The next assay deals with Tov112D. Described as above. The note with it: Gynecologic cancer cell panel viability, ATPlite luminescence, 48 h; series mostly up to 57.5 µM. The method, boiled down: as §2
A short description of assay [1]: Drug repurposing screens with cells derived from glioblastoma tumor samples (AID 1345199). Further: nearly all actives have a fitted effect of over 40% in size. The note with it: GBM patient neurospheres viability, ATP luminescence, 48 h. Summed up:
(§3)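 Primary testing used CD133+ neurospheres from four GBM patients, seven concentrations, 48 h exposure and ATP-based viability; confirmation added three slower-growing patient lines.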

The subject of a further assay is astro. The description is as above. As to conditions: viability, ATP luminescence, 48 h; series mostly up to 45.9 µM. The method, boiled down: as §3

Records with an inconclusive call do not appear. A number with no mark means an inactive call. Active and inactive are the calls of the source. The call rests on the fitted dose curve; in most records, active means well fitted curve in the direction sought with a large enough effect; inconclusive means small, poorly fitted or top-dose-only effect, or another doubt; inactive means no such curve, though single readings can be large; an effect the other way counts as inactive or inconclusive.
On the % scale 0 is the no-effect control and ±100 the full control effect.

With `O=C(O)CCC=CCC[C@@H]1[C@H](N2CCCCC2)[C@@H](O)C[C@@H]1OCc1ccc(-c2ccccc2)cc1`, the Potency result in the assay with MKL-1, with MKL-2, in the assay with UISO and in the assay with WaGa was “inactive” in each case.
On to `Nc1ncnc2c1ncn2[C@@H]1O[C@H](CO)[C@@H](O)[C@@H]1O`, for which the figures for the Potency in the assay on MKL-1, in the assay on MKL-2 and in the assay on WaGa were 14.8 µM (active), 1.66 µM (active) and 1.05 µM (active), respectively. The Potency entry with UISO is “inactive”.
`CN1N=C(N)c2cn([C@@H]3O[C@H](COP(=O)(O)O)[C@@H](O)[C@@H]3O)c3ncnc1c23`: the Potency with MKL-1 was 5.9 µM (active); with MKL-2 it was 5.9 µM (active); in the assay on UISO, 469 nM (active); with WaGa, 0.0372 µM (active).
`CCOC(=O)[C@H]1O[C@H]1C(=O)N[C@@H](CC(C)C)C(=O)NCCC(C)C`: the Potency entry with MKL-1, with MKL-2, in the assay with UISO and in the assay with WaGa was “inactive” in each case.
With `CCC=CC[C@H]1C(=O)CC[C@@H]1CC(=O)OC`, the Potency entry with MKL-1, in the assay with MKL-2, with UISO and with WaGa was “inactive” in each case.
Turning to `CN(CC=CC#CC(C)(C)C)Cc1cccc2ccccc12`, the Potency result with MKL-1, in the assay on MKL-2, in the assay on UISO and with WaGa was “inactive” throughout.
Regarding `O=C(Nc1ccccc1)Nc1ccc(-c2ccc(C(=O)[C@H]3CCC[C@H]3C(=O)O)cc2)cc1`, the Potency result in the assay with MKL-1, in the assay on MKL-2, in the assay on UISO and with WaGa was “inactive” each time.
Consider `CC(C)c1c(C(=O)Nc2ccccc2)c(-c2ccccc2)c(-c2ccc(F)cc2)n1CC[C@H](O)C[C@@H](O)CC(=O)O`, for which the Potency in the assay with MKL-1 is 18.7 µM (active); in the assay with MKL-2 it was 10.5 µM (active); in the assay with UISO, 14800 nM (active); in the assay on WaGa, 23.5 µM (active).
For `Cc1cccc(-c2[nH]c(C(C)(C)C)nc2-c2ccc3c(c2)OCO3)n1`, the Potency in the assay on MKL-1 is 3.72 µM (active); with MKL-2 it was 0.743 µM (active); with UISO, 1320 nM (active); in the assay with WaGa, 2.64 µM (active).
Take `O=C1CCCC(=O)C1C(=O)c1ccc(C(F)(F)F)cc1[N+](=O)[O-]`: the Potency entry with MKL-1, in the assay with MKL-2, with UISO and with WaGa was “inactive” throughout.
Take `COc1cc(Cl)cn2c(-c3cccc(NC4CNC4)n3)cnc12`: the Potency result with MKL-1, in the assay with MKL-2, in the assay on UISO and with WaGa was “inactive” in each case.
Turning to `OC[C@H]1O[C@@H](O[C@H]2[C@@H](O)[C@@](O)(CO)O[C@@H]2CO)[C@H](O)[C@@H](O)[C@@H]1O`, the Potency entry in the assay with MKL-1, with MKL-2, in the assay on UISO and in the assay on WaGa was “inactive” in each case.
Regarding `COc1ccc(C=CC(=O)Nc2ccccc2C(=O)O)cc1OC`, the Potency entry with MKL-1, in the assay with MKL-2, in the assay on UISO and in the assay with WaGa was “inactive” each time.
Take `CC(C)=CCCC(C)=CCCC(C)=CCCC(C)=CCCC(C)=CCCC(C)=CCCC(C)=CCCC(C)=CCCC(C)=CCO`: the Potency entry in the assay on MKL-1, in the assay with MKL-2, in the assay with UISO and in the assay with WaGa was “inactive” throughout.
Consider `C#C[C@]1(O)CC[C@H]2[C@H]3CCc4cc(OC)ccc4[C@H]3CC[C@@]21C`, for which the Potency result in the assay on MKL-1, in the assay with MKL-2, with UISO and in the assay with WaGa was “inactive” each time.
For the compound `CC(C)(F)C[C@H](N[C@@H](c1ccc(-c2ccc(S(C)(=O)=O)cc2)cc1)C(F)(F)F)C(=O)NC1(C#N)CC1`, the Potency result in the assay on MKL-1, with MKL-2, with UISO and in the assay with WaGa was “inactive” in each case.
On to `NC(=O)c1nnn(Cc2cc(Cl)c(C(=O)c3ccc(Cl)cc3)c(Cl)c2)c1N`, for which the Potency entry in the assay with MKL-1, in the assay with MKL-2, in the assay with UISO and in the assay with WaGa was “inactive” in each case.
`CC(C)CN(C[C@H](O)[C@H](Cc1ccccc1)NC(=O)O[C@H]1CCOC1)S(=O)(=O)c1ccc(N)cc1`: the Potency entry with MKL-1, in the assay on MKL-2, with UISO and in the assay with WaGa was “inactive” throughout.
As for `NS(=O)(=O)c1cc(Cl)c(Cl)c(S(N)(=O)=O)c1`, the Potency entry in the assay on MKL-1, in the assay on MKL-2, in the assay with UISO, with WaGa, in the assay with C33A and in the assay with CAOV3 was “inactive” throughout. Besides, the Potency result in the assay with CASKI, in the assay on Es-2, in the assay on HeLa, with Hek293T, in the assay on JEG-3 and in the assay with OV90 was “inactive” in each case. Also, the Potency result in the assay on PA-1, in the assay on SKOV3, in the assay with Tov-21-G, with Tov112D and in the assay on astro was “inactive” throughout. The activity, negative = cell killing in assay [1] (at 20 µM (top of the series), tumour line C) was 4.89%; in assay [1] (at 21.2 µM (top of the series), tumour line B), -0.766%; in [1] (at 21.2 µM (top of the series), tumour line D), 5.15%; in assay [1] (at 21.3 µM (top of the series), tumour line A) it was -15%.
Regarding `Nc1ccc(-c2ccc3ncc4ccc(=O)n(-c5cccc(C(F)(F)F)c5)c4c3c2)cn1`, the Potency with MKL-1 is 0.148 µM (active); with MKL-2, 0.132 µM (active); in the assay with UISO it was 33.2 nM (active); with WaGa, 0.372 µM (active); in the assay on CASKI, 1 µM (active); in the assay on Es-2, 316 nM (active). Further, the Potency was 2.51 µM (active) in the assay with HeLa, 316 nM (active) with Hek293T, 8.91 µM (active) in the assay with JEG-3 and 17.8 µM (active) in the assay on Tov-21-G.
Turning to `CC(C)(O)CC(=O)NCCn1ccc2ncnc(Nc3ccc(Oc4cccc(C(F)(F)F)c4)c(Cl)c3)c21`, the Potency entry in the assay on MKL-1, with MKL-2, in the assay with UISO, in the assay on WaGa, in the assay on C33A and with Es-2 was “inactive” throughout. The Potency result with HeLa, in the assay with Hek293T, in the assay on JEG-3, in the assay on OV90, in the assay on PA-1 and with Tov-21-G was “inactive” throughout. Further, the Potency entry in the assay on Tov112D is “inactive”. In the assay on SKOV3, the Potency is 22.4 µM (active).
`Cc1cc(C(C)Nc2ccccc2)c2nc(N3CCOCC3)cc(=O)n2c1` (stereo not given): the Potency entry in the assay on MKL-1, with MKL-2, in the assay with UISO, with WaGa, in the assay with C33A and with Es-2 was “inactive” throughout. The Potency entry in the assay on HeLa, in the assay on Hek293T, in the assay on JEG-3, in the assay on OV90, in the assay with PA-1 and in the assay with SKOV3 was “inactive” throughout. The Potency result in the assay with Tov-21-G and in the assay on Tov112D was “inactive” in each case.
`CN1CCC[C@H]1CCO[C@](C)(c1ccccc1)c1ccc(Cl)cc1`: the Potency result in the assay with MKL-1, in the assay on MKL-2, in the assay with UISO and with WaGa was “inactive” in each case.

The values are drawn from PubChem BioAssay (NCATS).
